# Source: ChEMBL document CHEMBL1961873, “Compounds: GSK PKIS; Assays: Nanosyn kinase panel” (2012)
# Experiments:
# [1] = target: T1, Inhibitor of nuclear factor kappa-B kinase subunit epsilon (Homo sapiens) (UniProt Q14164); conditions: at 1 µM;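 further: reported values are averaged percent inhibition figures against human IKKε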
# T1 sequence (whole entry): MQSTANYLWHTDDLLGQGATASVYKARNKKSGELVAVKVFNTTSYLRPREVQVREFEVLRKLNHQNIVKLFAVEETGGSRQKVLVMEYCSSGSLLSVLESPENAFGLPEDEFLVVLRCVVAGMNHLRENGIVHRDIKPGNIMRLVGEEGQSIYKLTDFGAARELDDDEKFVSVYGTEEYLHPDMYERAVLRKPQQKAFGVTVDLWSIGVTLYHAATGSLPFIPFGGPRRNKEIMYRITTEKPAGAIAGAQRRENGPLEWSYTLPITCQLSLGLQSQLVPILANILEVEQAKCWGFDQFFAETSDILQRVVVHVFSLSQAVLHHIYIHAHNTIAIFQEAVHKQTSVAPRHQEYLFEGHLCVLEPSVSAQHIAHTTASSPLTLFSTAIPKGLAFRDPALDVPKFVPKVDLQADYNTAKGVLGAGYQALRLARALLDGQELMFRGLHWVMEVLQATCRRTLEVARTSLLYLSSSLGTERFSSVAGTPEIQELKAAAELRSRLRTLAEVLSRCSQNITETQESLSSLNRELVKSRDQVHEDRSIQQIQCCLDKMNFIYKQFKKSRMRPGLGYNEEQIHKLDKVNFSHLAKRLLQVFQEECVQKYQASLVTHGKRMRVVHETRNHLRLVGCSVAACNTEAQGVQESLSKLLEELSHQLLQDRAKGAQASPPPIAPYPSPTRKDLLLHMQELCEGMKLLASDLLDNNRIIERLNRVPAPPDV
# [2] = target: T2, Serine/threonine-protein kinase Nek1 (Homo sapiens) (UniProt Q96PY6); conditions: at 0.1 µM
# T2 sequence (whole entry): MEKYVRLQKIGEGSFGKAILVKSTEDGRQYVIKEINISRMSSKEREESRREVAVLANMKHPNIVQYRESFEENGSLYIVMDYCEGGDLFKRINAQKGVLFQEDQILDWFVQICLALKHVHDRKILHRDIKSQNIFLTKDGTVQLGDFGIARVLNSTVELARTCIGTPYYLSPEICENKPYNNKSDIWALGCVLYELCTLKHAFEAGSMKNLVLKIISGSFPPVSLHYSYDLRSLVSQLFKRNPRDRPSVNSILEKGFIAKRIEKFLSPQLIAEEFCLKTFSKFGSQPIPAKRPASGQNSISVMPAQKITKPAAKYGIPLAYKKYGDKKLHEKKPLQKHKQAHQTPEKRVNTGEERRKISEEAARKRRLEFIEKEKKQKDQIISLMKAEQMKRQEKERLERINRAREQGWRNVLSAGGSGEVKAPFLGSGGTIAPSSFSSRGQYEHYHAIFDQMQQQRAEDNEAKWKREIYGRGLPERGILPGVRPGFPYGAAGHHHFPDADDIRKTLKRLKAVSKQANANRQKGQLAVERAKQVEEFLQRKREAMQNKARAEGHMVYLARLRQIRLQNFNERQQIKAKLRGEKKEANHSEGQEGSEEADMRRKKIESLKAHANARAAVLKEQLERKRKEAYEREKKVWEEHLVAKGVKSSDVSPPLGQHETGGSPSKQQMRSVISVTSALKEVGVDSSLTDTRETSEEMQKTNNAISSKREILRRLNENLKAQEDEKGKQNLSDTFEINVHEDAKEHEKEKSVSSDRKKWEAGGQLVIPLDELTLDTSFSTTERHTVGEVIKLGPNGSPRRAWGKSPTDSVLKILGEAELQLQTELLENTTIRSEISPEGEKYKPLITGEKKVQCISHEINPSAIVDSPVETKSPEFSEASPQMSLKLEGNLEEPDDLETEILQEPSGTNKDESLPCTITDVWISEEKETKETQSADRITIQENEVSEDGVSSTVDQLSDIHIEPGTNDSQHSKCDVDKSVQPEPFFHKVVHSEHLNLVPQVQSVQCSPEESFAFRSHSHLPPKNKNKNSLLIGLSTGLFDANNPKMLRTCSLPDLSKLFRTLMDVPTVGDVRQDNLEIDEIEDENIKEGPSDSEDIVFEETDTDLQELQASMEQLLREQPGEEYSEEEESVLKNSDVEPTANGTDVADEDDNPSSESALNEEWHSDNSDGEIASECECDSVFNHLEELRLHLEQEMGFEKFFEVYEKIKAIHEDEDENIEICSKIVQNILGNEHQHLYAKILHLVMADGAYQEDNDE
# [3] = target: T2, Serine/threonine-protein kinase Nek1 (Homo sapiens); conditions: at 1 µM
# [4] = target: T3, Serine/threonine-protein kinase Nek2 (Homo sapiens) (UniProt P51955); conditions: at 0.1 µM
# T3 sequence (whole entry): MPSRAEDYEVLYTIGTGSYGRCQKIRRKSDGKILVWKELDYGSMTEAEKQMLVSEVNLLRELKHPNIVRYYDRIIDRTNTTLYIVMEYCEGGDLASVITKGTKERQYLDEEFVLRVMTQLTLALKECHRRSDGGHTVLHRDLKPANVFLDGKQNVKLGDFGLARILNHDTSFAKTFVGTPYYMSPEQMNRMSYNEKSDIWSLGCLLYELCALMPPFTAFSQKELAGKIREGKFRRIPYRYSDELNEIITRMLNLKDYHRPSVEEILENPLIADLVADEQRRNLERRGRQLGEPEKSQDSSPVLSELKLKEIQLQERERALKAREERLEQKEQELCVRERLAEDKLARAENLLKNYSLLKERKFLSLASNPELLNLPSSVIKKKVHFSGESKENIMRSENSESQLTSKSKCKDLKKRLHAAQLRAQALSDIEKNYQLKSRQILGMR
# [5] = target: T3, Serine/threonine-protein kinase Nek2 (Homo sapiens); conditions: at 1 µM
# [6] = target: Serine/threonine-protein kinase Nek6 (Homo sapiens) (UniProt Q9HC98); conditions: at 0.1 µM
# Sequence of Serine/threonine-protein kinase Nek6 (Homo sapiens) (Q9HC98 whole entry): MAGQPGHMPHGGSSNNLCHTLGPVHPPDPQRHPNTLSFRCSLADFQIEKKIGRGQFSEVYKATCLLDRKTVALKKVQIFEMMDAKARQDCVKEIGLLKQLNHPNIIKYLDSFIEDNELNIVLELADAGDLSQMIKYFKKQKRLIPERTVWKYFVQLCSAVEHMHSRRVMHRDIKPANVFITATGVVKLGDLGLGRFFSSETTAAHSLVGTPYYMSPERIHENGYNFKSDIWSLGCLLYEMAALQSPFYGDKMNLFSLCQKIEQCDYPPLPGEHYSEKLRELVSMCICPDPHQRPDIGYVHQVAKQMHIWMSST
# [7] = target: Serine/threonine-protein kinase Nek6 (Homo sapiens) (UniProt Q9HC98); conditions: at 1 µM
# [8] = target: Serine/threonine-protein kinase Nek7 (Homo sapiens) (UniProt Q8TDX7); conditions: at 1 µM
# Sequence of Serine/threonine-protein kinase Nek7 (Homo sapiens) (Q8TDX7 whole entry, looked up): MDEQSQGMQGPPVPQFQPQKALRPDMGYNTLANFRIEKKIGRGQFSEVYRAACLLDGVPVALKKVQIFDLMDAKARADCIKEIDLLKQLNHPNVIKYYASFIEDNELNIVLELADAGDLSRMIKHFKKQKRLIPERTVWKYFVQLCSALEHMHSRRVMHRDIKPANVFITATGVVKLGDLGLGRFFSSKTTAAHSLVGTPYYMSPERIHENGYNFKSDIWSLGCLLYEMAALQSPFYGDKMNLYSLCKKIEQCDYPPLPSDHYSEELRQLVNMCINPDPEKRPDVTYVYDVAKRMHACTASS
# [9] = target: T4, Serine/threonine-protein kinase Nek9 (Homo sapiens) (UniProt Q8TD19); conditions: at 0.1 µM
# T4 sequence (whole entry): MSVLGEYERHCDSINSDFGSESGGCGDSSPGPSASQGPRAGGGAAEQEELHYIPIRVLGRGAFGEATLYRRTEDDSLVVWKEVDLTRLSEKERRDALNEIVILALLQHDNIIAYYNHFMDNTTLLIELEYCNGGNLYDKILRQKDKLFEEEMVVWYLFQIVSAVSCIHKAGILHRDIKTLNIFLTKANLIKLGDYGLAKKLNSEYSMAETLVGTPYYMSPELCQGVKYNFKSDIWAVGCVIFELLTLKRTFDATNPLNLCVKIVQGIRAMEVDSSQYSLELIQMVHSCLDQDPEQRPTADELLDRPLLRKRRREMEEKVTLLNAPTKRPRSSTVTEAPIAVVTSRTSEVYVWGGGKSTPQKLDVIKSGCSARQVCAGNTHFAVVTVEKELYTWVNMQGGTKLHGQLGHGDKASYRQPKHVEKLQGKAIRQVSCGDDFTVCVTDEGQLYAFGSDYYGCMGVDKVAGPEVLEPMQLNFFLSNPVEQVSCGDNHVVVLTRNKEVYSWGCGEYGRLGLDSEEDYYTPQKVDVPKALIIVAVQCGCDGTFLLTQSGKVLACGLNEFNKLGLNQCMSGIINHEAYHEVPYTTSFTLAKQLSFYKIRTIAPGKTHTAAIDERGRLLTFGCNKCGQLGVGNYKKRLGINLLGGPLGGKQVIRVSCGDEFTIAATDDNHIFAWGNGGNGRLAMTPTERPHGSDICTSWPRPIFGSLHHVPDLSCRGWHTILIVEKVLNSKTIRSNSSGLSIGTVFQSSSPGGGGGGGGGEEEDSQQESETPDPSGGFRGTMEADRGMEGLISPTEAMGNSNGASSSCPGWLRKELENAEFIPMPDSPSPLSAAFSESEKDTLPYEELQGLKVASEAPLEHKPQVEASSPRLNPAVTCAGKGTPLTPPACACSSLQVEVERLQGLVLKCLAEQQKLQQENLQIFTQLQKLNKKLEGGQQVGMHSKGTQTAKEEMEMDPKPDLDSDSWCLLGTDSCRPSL
# [10] = target: T4, Serine/threonine-protein kinase Nek9 (Homo sapiens); conditions: at 1 µM
# [11] = target: Serine/threonine-protein kinase PLK1 (Homo sapiens) (UniProt P53350); conditions: at 0.1 µM
# Sequence of Serine/threonine-protein kinase PLK1 (Homo sapiens) (P53350 whole entry): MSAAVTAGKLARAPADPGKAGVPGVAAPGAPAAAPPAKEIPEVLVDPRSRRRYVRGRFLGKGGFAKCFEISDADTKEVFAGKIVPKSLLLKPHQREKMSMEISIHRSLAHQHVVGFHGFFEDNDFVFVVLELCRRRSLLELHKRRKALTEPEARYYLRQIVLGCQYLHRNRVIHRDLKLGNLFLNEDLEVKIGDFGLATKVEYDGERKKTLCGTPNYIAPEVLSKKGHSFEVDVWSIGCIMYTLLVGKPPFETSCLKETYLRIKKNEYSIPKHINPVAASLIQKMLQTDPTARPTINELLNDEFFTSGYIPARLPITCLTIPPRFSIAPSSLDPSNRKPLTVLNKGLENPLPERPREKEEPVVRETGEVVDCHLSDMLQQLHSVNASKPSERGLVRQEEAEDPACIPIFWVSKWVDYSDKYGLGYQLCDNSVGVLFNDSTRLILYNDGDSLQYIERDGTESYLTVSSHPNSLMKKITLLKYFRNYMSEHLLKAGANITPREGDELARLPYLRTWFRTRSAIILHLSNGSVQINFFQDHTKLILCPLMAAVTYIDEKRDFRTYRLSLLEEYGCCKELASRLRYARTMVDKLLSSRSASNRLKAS
# [12] = target: Serine/threonine-protein kinase PLK1 (Homo sapiens) (UniProt P53350); conditions: at 1 µM
# [13] = target: T5, Dual specificity protein kinase TTK (Homo sapiens) (UniProt P33981); conditions: at 0.1 µM
# T5 sequence (whole entry): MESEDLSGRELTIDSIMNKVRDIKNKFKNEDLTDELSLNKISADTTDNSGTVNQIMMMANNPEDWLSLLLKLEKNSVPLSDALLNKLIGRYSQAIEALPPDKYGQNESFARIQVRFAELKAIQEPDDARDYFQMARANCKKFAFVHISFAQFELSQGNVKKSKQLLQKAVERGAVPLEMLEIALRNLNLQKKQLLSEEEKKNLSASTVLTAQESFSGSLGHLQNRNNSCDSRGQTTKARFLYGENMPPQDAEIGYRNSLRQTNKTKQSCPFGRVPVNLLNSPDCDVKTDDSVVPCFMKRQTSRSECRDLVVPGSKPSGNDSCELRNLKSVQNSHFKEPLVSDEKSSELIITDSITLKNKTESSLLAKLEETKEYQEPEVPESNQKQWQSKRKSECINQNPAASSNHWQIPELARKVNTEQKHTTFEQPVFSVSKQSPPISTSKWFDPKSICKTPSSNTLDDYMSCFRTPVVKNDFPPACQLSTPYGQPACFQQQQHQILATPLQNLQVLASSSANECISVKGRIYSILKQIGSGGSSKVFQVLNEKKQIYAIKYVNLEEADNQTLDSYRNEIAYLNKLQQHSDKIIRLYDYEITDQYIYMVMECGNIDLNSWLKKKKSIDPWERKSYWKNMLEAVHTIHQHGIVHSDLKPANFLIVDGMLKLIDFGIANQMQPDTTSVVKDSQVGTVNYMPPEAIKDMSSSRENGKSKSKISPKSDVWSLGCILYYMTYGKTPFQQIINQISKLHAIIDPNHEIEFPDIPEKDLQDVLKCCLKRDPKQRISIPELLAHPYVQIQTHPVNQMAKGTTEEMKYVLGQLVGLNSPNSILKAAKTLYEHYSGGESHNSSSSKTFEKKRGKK
# [14] = tested on: T6, Receptor-type tyrosine-protein kinase FLT3 (Homo sapiens), P36888 [D835Y]; conditions: at 1 µM
# T6 sequence (whole entry): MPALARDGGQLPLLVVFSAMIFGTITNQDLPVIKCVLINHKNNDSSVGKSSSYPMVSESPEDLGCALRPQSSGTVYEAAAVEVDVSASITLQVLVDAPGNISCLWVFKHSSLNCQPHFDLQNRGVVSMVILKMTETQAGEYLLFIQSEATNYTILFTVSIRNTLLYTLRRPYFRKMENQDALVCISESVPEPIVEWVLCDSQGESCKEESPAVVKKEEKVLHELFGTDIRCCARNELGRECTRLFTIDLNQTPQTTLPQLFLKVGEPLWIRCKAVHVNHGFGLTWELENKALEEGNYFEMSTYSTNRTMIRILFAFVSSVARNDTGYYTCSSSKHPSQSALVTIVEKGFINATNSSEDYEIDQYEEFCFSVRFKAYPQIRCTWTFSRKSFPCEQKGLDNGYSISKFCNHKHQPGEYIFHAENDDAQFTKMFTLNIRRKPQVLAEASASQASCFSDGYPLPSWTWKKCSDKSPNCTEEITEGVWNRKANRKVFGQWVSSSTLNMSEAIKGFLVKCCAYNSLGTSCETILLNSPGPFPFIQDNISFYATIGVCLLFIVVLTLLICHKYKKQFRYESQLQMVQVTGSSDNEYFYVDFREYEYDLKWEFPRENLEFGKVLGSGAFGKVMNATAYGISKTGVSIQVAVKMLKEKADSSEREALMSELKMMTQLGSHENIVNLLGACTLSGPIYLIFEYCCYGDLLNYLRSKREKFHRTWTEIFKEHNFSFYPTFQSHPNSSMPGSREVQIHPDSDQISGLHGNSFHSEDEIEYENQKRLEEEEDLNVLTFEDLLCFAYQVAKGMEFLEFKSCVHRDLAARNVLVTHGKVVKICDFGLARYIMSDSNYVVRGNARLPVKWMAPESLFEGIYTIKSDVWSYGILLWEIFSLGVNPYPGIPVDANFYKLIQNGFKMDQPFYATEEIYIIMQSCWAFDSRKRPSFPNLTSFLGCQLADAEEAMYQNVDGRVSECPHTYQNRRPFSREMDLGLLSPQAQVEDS
# [15] = target: Vascular endothelial growth factor receptor 3 (Homo sapiens) (UniProt P35916); conditions: at 0.1 µM
# Sequence of Vascular endothelial growth factor receptor 3 (Homo sapiens) (P35916 whole entry): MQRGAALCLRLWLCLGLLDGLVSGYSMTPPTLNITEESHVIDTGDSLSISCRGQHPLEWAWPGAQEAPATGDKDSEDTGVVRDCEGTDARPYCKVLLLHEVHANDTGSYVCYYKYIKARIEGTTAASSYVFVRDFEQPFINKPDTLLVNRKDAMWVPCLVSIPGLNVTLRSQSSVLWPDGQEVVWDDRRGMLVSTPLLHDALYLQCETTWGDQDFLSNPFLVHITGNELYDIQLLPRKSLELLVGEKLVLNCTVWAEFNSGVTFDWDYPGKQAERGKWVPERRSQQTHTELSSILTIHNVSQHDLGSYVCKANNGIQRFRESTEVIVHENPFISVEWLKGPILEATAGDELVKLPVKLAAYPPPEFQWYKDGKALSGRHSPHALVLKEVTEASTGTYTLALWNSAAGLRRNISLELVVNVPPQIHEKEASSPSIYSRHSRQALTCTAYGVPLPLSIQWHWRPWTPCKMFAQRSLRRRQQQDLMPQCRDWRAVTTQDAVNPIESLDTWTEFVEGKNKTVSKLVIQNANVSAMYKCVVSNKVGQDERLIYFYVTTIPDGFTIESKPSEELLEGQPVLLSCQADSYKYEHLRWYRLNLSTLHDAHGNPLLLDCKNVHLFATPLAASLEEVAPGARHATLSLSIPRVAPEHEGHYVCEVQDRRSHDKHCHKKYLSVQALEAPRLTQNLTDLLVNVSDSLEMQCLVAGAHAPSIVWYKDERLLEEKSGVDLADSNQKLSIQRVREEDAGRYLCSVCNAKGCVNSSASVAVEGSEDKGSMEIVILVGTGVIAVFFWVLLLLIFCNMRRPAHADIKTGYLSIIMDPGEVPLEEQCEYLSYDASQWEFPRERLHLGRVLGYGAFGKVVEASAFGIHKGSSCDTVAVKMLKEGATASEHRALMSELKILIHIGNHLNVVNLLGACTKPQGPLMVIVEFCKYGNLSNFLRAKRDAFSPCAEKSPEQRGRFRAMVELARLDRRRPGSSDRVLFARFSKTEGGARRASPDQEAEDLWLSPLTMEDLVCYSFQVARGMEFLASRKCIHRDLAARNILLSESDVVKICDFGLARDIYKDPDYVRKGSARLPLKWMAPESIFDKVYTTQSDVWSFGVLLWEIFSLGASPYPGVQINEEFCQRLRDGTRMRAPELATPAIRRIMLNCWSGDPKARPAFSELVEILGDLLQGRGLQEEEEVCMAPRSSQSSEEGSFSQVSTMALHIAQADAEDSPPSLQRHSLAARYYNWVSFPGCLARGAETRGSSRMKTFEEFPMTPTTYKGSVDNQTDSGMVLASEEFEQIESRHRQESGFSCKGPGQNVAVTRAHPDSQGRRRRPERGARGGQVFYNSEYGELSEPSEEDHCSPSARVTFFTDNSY
# [16] = target: Vascular endothelial growth factor receptor 3 (Homo sapiens) (UniProt P35916); conditions: at 1 µM
# [17] = target: Macrophage colony-stimulating factor 1 receptor (Homo sapiens) (UniProt P07333); conditions: at 1 µM
# Sequence of Macrophage colony-stimulating factor 1 receptor (Homo sapiens) (P07333 whole entry): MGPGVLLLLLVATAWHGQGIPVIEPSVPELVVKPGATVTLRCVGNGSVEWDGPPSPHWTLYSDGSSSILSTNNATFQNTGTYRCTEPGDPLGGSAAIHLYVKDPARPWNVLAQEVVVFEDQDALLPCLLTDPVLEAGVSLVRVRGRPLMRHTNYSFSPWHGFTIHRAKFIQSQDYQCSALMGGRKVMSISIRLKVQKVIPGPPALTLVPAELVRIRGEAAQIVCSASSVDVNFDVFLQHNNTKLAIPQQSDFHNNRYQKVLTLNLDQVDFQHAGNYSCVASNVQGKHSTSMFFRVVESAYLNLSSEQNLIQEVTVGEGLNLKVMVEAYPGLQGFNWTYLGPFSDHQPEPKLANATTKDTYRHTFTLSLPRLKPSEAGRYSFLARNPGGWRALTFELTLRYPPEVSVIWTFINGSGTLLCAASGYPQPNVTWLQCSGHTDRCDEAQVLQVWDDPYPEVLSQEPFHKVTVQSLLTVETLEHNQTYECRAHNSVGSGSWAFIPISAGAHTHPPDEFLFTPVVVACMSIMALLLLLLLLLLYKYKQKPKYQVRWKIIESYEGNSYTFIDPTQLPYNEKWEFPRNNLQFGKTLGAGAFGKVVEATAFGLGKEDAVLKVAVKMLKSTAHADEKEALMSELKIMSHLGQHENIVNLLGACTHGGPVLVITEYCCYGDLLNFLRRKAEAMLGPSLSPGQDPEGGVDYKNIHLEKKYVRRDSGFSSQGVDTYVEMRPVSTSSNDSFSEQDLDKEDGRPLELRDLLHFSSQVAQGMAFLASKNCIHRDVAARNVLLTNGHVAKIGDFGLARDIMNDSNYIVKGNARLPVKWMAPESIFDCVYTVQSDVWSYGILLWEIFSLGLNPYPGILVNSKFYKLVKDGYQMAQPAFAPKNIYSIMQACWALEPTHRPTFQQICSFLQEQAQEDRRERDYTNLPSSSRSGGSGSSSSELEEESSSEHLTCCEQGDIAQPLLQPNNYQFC
# [18] = target: Tyrosine-protein kinase Fyn (Homo sapiens) (UniProt P06241); conditions: at 0.1 µM
# Sequence of Tyrosine-protein kinase Fyn (Homo sapiens) (P06241 2-537 limits assumed): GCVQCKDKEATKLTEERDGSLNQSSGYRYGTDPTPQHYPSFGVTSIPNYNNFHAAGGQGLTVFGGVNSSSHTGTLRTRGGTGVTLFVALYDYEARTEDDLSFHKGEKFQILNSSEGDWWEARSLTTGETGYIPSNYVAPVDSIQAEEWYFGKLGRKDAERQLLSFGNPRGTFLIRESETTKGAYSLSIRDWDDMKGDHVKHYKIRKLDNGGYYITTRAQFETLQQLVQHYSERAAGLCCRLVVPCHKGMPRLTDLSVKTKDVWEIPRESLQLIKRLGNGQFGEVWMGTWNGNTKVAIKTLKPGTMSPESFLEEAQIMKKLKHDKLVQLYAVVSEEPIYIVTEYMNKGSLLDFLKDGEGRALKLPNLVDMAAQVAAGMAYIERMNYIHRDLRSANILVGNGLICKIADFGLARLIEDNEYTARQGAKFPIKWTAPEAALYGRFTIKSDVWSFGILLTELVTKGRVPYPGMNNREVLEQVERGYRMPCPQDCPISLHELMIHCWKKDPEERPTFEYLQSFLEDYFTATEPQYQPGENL
# [19] = target: Serine/threonine-protein kinase Nek7 (Homo sapiens) (UniProt Q8TDX7); conditions: at 0.1 µM
# [20] = target: Macrophage colony-stimulating factor 1 receptor (Homo sapiens) (UniProt P07333); conditions: at 0.1 µM
SMILES,inhibition [1],inhibition [2],inhibition [3],inhibition [4],inhibition [5],inhibition [6],inhibition [7],inhibition [8],inhibition [9],inhibition [10],inhibition [11],inhibition [12],inhibition [13],inhibition [14],inhibition [15],inhibition [16],inhibition [17],inhibition [18],inhibition [19],inhibition [20]
c1ccc(Oc2ccc(Nc3ncc(-c4ccccc4)o3)cc2)cc1,3.43%,0.18%,1.89%,1.83%,1.51%,-0.2%,0.96%,1.97%,0.25%,2.53%,1.36%,1.6%,2.58%,1.21%,3.08%,1.93%,2.76%,0.57%,–,–
Fc1ccc(-c2nc3n(c2-c2ccncc2)CCS3)cc1,4.11%,2.77%,2.98%,4.83%,4.36%,0.55%,0.72%,2.5%,2.21%,6.52%,3.85%,4.09%,6.93%,-0.91%,-8.43%,–,1.38%,0.03%,5.52%,0.95%
COc1cc(Nc2ncc3c(C)nc(-c4cccc(Oc5ccccc5)c4)n3n2)cc(OC)c1OC,21.3%,2.64%,11.3%,7.11%,31.6%,2.7%,-0.99%,1.98%,29%,81.4%,–,–,3.03%,20.2%,-1.15%,0.93%,22.3%,1.2%,4.1%,1.83%
Cc1ccc(C(=O)NC2CCC2)cc1-c1ccc(C(=O)NCC2CC2)cc1,2.96%,0.93%,3.06%,4.6%,3.71%,-0.33%,1.33%,2.04%,4.75%,5.58%,4.95%,2.15%,4.58%,8.02%,1.24%,1%,4.65%,0.98%,3.14%,-2.9%
